Measured values from the supplement of paper PMC11732987, “Enantioselective OTUD7B fragment discovery through chemoproteomics screening and high-throughput optimisation” (Communications Chemistry, 2025).

What was measured:
Experiment in all cases: log2 ratio of Biotin-Ahx-Ub-VS probe labelling (fragment/DMSO); higher = less target engagement (more negative = stronger competition), active = hit call of the paper (q ≤ 0.05, log2 ratio ≤ -1)
Details in all cases: compound concentration: 200 uM; treatment time: 3 h
USP34 = USP34 (UniProt Q70CQ2)
Sequence of USP34 (Q70CQ2 whole entry, the tested form may be a part): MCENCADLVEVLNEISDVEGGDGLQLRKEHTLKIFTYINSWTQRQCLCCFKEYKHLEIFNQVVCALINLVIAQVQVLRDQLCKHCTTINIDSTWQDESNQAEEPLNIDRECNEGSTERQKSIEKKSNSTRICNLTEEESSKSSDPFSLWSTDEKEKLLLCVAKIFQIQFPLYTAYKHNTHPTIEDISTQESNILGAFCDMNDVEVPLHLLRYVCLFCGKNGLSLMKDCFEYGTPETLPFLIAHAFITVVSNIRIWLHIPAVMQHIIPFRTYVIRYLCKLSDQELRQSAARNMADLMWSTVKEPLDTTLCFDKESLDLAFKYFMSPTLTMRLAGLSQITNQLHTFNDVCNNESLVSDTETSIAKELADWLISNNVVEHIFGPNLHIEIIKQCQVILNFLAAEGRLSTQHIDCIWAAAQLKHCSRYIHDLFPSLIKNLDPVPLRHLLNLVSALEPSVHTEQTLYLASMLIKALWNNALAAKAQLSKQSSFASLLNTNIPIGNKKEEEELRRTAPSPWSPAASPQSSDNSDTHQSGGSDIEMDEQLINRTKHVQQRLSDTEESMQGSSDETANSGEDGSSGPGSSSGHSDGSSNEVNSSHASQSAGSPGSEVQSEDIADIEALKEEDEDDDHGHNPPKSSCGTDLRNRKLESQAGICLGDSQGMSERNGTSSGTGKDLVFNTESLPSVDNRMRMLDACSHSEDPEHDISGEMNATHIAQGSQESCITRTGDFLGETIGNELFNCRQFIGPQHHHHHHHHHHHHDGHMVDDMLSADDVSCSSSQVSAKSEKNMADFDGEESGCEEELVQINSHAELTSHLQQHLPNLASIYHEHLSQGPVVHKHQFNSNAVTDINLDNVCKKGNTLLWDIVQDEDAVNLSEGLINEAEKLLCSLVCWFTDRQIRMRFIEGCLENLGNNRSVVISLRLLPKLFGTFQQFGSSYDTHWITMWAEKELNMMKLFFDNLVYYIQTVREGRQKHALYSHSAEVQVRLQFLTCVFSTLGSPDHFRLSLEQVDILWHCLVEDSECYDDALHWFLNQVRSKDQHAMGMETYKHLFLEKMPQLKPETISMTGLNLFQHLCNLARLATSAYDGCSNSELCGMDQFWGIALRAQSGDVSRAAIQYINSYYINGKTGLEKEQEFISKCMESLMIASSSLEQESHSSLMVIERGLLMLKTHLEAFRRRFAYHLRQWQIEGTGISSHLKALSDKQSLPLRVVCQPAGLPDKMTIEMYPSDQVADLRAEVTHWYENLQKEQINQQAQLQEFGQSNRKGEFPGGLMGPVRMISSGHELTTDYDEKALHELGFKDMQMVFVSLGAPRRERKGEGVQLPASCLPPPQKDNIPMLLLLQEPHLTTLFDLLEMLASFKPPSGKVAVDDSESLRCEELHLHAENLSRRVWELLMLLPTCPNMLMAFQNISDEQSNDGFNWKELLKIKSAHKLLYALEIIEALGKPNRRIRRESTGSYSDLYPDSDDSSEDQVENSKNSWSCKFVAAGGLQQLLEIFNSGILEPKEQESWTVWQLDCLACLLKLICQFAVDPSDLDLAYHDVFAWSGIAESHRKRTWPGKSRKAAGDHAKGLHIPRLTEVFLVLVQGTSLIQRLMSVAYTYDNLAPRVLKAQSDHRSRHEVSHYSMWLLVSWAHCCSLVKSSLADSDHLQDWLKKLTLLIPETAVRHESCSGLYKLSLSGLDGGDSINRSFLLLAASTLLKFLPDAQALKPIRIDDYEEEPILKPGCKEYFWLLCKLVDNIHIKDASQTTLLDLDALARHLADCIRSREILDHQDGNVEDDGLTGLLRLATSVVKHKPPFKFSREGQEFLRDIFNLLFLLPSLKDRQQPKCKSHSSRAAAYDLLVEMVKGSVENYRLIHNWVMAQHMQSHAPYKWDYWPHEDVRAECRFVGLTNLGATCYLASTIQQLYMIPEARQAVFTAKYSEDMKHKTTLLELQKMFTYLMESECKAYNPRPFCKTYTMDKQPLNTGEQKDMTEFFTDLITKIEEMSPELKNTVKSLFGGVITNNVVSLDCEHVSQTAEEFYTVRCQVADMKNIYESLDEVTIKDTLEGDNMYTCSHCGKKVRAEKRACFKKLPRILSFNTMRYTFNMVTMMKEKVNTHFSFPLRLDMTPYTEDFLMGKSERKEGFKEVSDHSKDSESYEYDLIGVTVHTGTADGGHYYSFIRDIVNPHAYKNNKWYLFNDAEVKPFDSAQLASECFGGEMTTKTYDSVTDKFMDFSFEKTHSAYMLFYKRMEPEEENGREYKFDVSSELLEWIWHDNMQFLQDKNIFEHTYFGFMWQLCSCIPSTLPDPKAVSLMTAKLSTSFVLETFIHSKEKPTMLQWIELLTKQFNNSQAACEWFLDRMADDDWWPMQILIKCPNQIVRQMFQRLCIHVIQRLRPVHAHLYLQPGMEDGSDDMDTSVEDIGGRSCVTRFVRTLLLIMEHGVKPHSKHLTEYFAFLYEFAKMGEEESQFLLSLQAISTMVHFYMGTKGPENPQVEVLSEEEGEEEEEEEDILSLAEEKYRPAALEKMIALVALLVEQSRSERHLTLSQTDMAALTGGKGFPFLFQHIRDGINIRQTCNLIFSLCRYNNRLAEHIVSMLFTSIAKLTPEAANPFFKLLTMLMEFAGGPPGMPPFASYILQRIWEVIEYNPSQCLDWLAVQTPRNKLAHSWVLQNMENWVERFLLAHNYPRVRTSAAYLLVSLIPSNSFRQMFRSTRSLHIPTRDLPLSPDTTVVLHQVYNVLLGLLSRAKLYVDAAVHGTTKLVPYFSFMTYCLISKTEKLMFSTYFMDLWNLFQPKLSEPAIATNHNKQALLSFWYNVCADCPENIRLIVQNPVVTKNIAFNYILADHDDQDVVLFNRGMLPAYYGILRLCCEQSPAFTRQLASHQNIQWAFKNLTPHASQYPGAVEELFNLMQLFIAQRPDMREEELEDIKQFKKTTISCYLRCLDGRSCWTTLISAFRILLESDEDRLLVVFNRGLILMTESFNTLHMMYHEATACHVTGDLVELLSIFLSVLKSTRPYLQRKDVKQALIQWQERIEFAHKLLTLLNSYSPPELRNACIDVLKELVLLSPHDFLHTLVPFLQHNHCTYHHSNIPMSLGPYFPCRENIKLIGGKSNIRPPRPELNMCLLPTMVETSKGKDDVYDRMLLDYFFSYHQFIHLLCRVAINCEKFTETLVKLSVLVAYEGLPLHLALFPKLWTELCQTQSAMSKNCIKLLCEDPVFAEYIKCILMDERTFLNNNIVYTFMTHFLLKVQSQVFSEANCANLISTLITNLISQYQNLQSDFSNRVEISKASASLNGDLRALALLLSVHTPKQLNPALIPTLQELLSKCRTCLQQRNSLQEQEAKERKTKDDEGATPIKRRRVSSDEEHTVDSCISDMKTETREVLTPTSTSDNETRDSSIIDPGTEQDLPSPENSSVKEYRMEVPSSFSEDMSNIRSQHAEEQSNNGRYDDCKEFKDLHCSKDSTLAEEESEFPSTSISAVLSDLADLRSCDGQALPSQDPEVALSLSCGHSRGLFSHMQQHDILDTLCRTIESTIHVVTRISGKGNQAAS
Summary of the method: (§1)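 Each value is an average log2 ratio of fragment to vehicle, tested by unpaired t-test. The underlying Spectronaut label-free quantities were global-median-normalised, and only proteins with ≥2 unique peptides were included. Triplicate HEK293T lysate samples (495 µg) were exposed to fragment at 200 µM or vehicle for 3 h, then to Biotin-Ahx-Ub-VS at 0.5 µM final for 1 h, before NeutrAvidin enrichment of labelled DUBs, LysC and trypsin digestion, and diaPASEF LC-MS/MS.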

USP36 = target: T1, USP36 (UniProt Q9P275)
T1 sequence (whole entry): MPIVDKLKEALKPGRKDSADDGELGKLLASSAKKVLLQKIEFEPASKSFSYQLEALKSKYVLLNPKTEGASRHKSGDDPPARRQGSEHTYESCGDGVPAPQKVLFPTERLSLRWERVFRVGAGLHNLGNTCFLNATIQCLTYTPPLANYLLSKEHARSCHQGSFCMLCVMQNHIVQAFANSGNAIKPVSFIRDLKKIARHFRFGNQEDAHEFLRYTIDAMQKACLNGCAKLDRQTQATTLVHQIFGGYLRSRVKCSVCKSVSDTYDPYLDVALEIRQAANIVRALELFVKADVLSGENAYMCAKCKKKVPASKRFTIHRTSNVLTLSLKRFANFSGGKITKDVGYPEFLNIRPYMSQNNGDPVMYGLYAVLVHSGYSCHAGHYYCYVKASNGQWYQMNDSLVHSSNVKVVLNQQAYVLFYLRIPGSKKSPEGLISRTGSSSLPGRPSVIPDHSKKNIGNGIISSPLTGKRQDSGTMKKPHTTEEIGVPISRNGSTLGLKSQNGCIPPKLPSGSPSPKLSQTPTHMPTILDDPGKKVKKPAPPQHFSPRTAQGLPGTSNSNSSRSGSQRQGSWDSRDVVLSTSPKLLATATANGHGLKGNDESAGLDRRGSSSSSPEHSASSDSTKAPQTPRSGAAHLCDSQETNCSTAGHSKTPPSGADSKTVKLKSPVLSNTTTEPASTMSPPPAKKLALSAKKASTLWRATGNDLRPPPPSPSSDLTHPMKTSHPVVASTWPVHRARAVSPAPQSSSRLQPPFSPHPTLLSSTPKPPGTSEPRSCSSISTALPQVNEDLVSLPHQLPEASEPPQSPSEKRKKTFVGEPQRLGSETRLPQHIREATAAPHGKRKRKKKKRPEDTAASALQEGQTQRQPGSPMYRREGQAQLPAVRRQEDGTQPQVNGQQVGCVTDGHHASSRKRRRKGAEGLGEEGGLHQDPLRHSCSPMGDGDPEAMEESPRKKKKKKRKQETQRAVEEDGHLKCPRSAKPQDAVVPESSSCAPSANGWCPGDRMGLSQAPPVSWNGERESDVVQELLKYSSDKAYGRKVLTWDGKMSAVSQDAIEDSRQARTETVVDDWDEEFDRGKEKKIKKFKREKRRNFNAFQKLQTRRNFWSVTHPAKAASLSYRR
Summary of the method: as §1

USP38 = target: T2, USP38 (UniProt Q8NB14)
T2 sequence (whole entry): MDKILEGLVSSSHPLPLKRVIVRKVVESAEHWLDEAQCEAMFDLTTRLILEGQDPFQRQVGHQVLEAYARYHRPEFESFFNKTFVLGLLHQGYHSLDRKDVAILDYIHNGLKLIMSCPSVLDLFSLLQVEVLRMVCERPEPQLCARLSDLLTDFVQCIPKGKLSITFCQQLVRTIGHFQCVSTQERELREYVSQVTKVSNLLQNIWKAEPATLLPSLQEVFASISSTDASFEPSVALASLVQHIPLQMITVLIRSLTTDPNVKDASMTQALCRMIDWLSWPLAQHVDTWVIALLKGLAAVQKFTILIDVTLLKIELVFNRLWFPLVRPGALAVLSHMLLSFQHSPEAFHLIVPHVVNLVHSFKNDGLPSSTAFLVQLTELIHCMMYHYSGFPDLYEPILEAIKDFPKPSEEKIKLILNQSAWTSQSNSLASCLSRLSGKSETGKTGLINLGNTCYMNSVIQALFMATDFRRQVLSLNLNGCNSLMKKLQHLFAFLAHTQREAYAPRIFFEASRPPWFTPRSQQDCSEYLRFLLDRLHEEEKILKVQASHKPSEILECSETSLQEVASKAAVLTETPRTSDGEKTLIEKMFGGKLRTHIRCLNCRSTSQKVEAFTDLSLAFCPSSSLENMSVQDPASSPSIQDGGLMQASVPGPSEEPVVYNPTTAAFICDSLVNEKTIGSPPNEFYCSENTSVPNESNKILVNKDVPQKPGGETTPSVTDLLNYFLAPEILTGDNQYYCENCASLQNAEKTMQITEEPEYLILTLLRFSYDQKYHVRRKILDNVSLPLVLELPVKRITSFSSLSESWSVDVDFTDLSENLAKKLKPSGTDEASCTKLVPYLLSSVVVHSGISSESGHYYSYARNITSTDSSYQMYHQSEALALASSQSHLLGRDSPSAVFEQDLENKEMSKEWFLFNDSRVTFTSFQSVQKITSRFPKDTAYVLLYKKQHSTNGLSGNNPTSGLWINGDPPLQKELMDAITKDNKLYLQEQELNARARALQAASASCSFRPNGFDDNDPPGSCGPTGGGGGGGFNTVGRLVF
Summary of the method: as §1

USP39 = target: T3, USP39 (UniProt Q53GS9)
T3 sequence (whole entry): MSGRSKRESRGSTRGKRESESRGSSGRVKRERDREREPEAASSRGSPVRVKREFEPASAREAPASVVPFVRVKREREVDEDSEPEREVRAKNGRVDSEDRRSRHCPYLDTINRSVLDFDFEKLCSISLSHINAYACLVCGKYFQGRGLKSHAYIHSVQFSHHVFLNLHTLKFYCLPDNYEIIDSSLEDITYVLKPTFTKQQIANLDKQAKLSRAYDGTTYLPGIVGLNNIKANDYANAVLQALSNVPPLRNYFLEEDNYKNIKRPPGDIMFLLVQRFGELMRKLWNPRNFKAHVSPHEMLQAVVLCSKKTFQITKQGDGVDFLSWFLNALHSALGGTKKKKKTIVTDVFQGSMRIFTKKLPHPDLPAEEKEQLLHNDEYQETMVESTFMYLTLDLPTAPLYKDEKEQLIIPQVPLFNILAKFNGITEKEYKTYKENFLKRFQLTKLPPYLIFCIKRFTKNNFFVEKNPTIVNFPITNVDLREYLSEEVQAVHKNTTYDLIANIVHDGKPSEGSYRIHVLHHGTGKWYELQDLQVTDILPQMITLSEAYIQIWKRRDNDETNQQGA
Summary of the method: as §1

USP4 = target: T4, USP4 (UniProt Q13107)
T4 sequence (whole entry): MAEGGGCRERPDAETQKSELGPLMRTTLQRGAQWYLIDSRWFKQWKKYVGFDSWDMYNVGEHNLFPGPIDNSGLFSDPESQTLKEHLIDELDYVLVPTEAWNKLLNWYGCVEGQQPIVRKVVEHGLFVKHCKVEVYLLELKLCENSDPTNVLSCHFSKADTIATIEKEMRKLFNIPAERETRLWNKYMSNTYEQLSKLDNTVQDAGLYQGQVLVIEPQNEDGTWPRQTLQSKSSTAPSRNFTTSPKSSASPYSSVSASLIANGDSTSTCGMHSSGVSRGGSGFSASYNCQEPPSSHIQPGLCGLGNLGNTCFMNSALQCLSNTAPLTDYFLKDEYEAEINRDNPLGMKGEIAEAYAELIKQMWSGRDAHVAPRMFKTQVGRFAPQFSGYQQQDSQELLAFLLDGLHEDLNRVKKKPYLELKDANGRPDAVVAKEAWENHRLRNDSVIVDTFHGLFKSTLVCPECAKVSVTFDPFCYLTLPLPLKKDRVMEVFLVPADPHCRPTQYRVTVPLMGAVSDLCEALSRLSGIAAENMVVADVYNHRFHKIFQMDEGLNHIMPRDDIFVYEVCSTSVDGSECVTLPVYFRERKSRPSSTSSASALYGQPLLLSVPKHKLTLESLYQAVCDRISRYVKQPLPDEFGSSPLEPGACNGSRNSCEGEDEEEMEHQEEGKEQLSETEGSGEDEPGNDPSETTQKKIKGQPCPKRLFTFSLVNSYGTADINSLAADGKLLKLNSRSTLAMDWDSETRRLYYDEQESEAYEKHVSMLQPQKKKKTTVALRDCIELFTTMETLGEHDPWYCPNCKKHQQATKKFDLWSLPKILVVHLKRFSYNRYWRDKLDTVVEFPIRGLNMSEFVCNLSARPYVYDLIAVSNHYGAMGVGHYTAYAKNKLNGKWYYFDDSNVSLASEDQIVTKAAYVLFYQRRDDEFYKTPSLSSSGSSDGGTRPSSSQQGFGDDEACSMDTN
Summary of the method: as §1

Measured: log2 ratio of Biotin-Ahx-Ub-VS probe labelling

Cl.Cn1c(CNC(=O)CCl)nc2cccnc21
inactive: USP34 -0.174 | USP36 -0.125 | USP38 0.0315 | USP39 0.234 | USP4 -0.102
